The list is not random: actives were taken first. Their share in the collection is about 19%.
TDP1 cell CPT = DT40-hTDP1 cell growth loss with CPT; chicken DT40 Tdp1-/-;hTDP1 cells + 20 nM CPT, ATP luminescence, 48 h; AID 686979; Potency, µM (doses to about 46.2 µM), for inactives: top-dose activity change, negative = growth inhibition, most hits filed as inhibitors; 420,000 compounds, 12% hits; also: potency is read from the fitted curve at half-maximal effect; nearly all actives have a fitted effect of over 55% in size
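Cell growth measured by CellTiter-Glo luminescence after a minimum 48 h, 37 C compound exposure with 20 nM CPT in Tdp1-knockout DT40 cells stably expressing hTDP1, seeded 400/well; qHTS titration format.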
ELG1 repair inh = ELG1-dependent DNA repair inhibition | HEK293T ELG1-luciferase reporter, luminescence, 16 h; DNA damage induced by 5-fluorouridine | Potency, µM (series often up to 46.1 µM), inactives show at the highest dose activity change, negative = inhibition, usual class: inhibitors | 330,000 compounds, 2.3% hits; also: potency is read from the fitted curve at half-maximal effect; nearly all actives have a fitted effect of over 55% in size
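Cells (2,000 per well) received 5-fluorouridine plus test compound or DMSO and were incubated 16 hr at 37 °C, 5% CO2. Luciferase activity was read by luminescence 30 min after ONE-Glo addition; signal suppression marked inhibition of damage-induced ELG1 function.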
IL1B secr inh = blocks inflammasome-driven IL-1 beta release | THP-1 LPS/ATP IL-1B secretion, AlphaLISA, 16 h; active compounds read low | AID 743279 | activity change, % at 57.5 µM | 360,000 compounds, 4.7% hits; in the data active = activity change below about -50%; inconclusive = mostly about -30% to -49%
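THP-1 cells pretreated 1 hr with compounds (up to 57.5 uM final), then stimulated with LPS (250 ng/mL final) plus ATP (1.25 mM final); secreted IL-1B measured by AlphaLISA after 16 hr, decreased signal indicating inhibition.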
TDP1 block = TDP1 (human) enzyme inhibition | Q9NUW8 | recombinant TDP1, AlphaScreen DNA substrate cleavage | Potency, µM (titrated, usually from 130 µM), for inactives: at the top dose activity change, negative = inhibition, most hits filed as inhibitors | 350,000 compounds, 0.28% hits | AID 485290; also: potency is read from the fitted curve at half-maximal effect; nearly all actives have a fitted effect of over 40% in size
Target sequence (Q9NUW8 whole entry, looked up): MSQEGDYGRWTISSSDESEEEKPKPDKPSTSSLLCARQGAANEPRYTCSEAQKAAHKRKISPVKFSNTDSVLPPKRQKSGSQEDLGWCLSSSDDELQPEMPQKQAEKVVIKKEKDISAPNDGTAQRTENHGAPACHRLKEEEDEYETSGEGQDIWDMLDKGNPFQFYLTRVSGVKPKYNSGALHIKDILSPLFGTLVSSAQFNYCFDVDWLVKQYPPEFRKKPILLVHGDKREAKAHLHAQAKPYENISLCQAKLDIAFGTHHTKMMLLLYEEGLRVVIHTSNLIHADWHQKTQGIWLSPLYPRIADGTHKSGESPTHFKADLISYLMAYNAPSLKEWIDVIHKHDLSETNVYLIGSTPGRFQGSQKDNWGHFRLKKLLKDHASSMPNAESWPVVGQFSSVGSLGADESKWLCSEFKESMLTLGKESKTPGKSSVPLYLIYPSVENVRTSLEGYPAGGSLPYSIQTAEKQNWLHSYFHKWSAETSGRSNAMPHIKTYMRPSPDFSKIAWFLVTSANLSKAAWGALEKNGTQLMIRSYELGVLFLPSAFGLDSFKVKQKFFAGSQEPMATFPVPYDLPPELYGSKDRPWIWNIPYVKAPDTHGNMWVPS
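Enzyme-compound mixtures sat 15 min at room temperature, followed by a 5 min reaction with 15 nM final substrate and 10 min with AlphaScreen beads. Recombinant human Tdp1 was used at 1 nM final.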
DT40 TDP1 no CPT = qHTS for Inhibitors of human tyrosyl-DNA phosphodiesterase 1 (TDP1): qHTS in cells in absence of CPT. AID 686978, 2013. 420,000 compounds, 15% hits. Potency, µM (top dose mostly 46.2 µM), without a hit: top-dose activity change, negative = growth inhibition, actives largely listed as inhibitors. DT40 Tdp1-/- hTDP1 cells, no CPT, ATP luminescence, 48 h; also: potency is read from the fitted curve at half-maximal effect; nearly all actives have a fitted effect of over 55% in size
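Growth of hTDP1-complemented DT40 Tdp1-knockout cells is measured by ATP luminescence after at least 48 hr compound exposure at 37 °C, with DMSO substituting for the 20 nM CPT used in the parallel screen.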
Giardia kill = Giardia lamblia killing; AID 540267; 340,000 compounds, 0.15% hits; activity change, % at 7.66 µM, hits read low; Giardia lamblia trophozoite viability; in the data active = activity change below about -80%; inconclusive = between about -30% and that limit;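 also: parasites exposed to compound for two days anaerobically before the ATP read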
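Killing of trophozoites was scored by loss of ATP luminescence after a 48 hrs anaerobic exposure to compounds at 37 deg C, using 100 cells per well.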
* marks the source's active call; other numbers are inactive results; ? = inconclusive; · = no result given; [ ] = remark or other dose. Unless noted, calls follow the shape of the dose curve; as a rule, active = well fitted curve in the direction sought with a large enough effect; inconclusive = small, poorly fitted or top-dose-only effect, or another doubt; inactive = no such curve, though single readings can be large; an effect the other way counts as inactive or inconclusive. % is scaled to controls: 0 for no effect and ±100 for the full control effect.

SMILES | TDP1 cell CPT | ELG1 repair inh | IL1B secr inh | TDP1 block | DT40 TDP1 no CPT | Giardia kill
O=C(CNS(=O)(=O)c1ccc2ccccc2c1)OCc1csc(-c2ccccc2)n1 | ? | ? | -7.7 | 2.7% | 20.6µM* | 5.8
COCCNc1nc(NCCOC)c2sc(-c3ccccc3)cc2n1 | 25.9µM* | · | · | · | 25.9µM* | ·
C=CC(=O)OCCCCCCOC(=O)C=C | · | · | · | 2.5% | · | ·
Cc1ccc(OCCCCNC2CCCCC2)c(C)c1 | 20.6µM* | -3.2% | -62.7* | 5.5% | 11.6µM* | 3.0
CCOC(CNC(=O)c1ccc2nc(N3CCC(C)CC3)sc2c1)OCC | ? | ? | -10.4 | 2.3% | ? | 15.2
CC(=O)c1c(C)oc2ccc(N(C(C)=O)S(=O)(=O)c3ccc(Br)cc3)cc12 | ? | · | -0.6 | · | ? | 13.8
Cc1ccc(Cl)c(NC(=O)CCl)c1Cl | ? | -22.0% | -91.2* | 11.8% | ? | 1.1
CC(=O)Nc1cccc(C(=O)/C=C/c2ccc(N(C)C)cc2)c1 | 3.0% | ? | ? | -13.3% | ? | 3.5
CCOC(=O)c1ccc(NC2c3ccccc3C(=O)N2c2ccc(C)cn2)cc1 (centres undefined) | ? | 2.2% | 13.9 | -2.0% | ? | 16.4
O=C1CC/C=C\C[C@@H](CC(=O)N(CCO)Cc2ccccc2)C(=O)NCCO1 | -7.7% | ? | -5.4 | -2.0% | -11.5% | -4.8
CCc1ccc(NC(=O)CSc2nc3n[nH]c(C)c3c(=N)n2-c2ccccc2C)cc1 | ? | · | · | -6.6% | ? | ·
Cc1cc(C(C)(C)C)cc(S(=O)(=O)NCCc2ccncc2)c1C | ? | 10.7% | -7.8 | · | ? | -4.7
Cc1cc(C)nc(NS(=O)(=O)c2ccc(NC(=O)c3cccs3)cc2)n1 | -1.0% | -16.1% | 11.8 | 2.2% | ? | 14.8
COc1ccc(S(=O)(=O)n2nc(-c3ccc(Cl)cc3)cc2N)cc1OC | ? | ? | -1.7 | 1.3% | ? | -9.5
Cc1cccc(NC(=O)Cn2c(=O)oc3cc(S(=O)(=O)NC4CCCC4)ccc32)c1 | ? | · | · | 2.9% | ? | ·
O=C(Nc1ccc(N2CCCCCC2)cc1)c1ccccc1Cl | 13µM* | ? | ? | 8.2% | 16.4µM* | 5.9
O=C1C[C@@H](c2ccccc2Cl)N1S(=O)(=O)c1ccccc1[N+](=O)[O-] | · | · | · | 7.4% | · | -11.1
COc1ccc(NC(=O)CSc2nc(=O)n(CCN(C)C)c3c2CCCC3)cc1OC | -4.0% | 2.8% | -6.1 | 1.0% | -0.2% | -1.2
CCOC(=O)C1CCN(C(c2ccc(SC)cc2)c2c(O)cc(C)n(Cc3ccco3)c2=O)CC1 (centres undefined) | -10.4% | · | · | 5.4% | -22.5% | ·
O=C(Nc1ccc(S(=O)(=O)NCCc2ccccc2)cc1)c1ccco1 | -27.2% | -16.7% | 15.5 | 8.7% | ? | 25.9
CCn1c(=O)cc(SCC(=O)N2CCC(C)CC2)c2ccccc21 | ? | ? | -61.9* | 4.0% | ? | -11.4
COc1ccc(CN(Cc2ccco2)C(=O)COc2ccc(Cl)cc2C)cc1 | ? | · | · | 0.0% | 20.6µM* | ·
O=C(NCc1ccc(F)cc1)c1cc(C2CCCN(C(=O)c3ccc4c(c3)CCO4)C2)on1 (centres undefined) | 18.4µM* | · | -1.3 | · | 23.1µM* | ·
Brc1ccc(CNCCCSc2ncccn2)cc1 | 14.6µM* | -4.9% | -0.8 | 4.8% | 16.4µM* | 10.7
Cn1c(=O)c2c(nc(CN3CCc4ccccc4C3)n2Cc2ccccc2)n(C)c1=O | 23.1µM* | 16.4µM* | -17.4 | 7.2% | 14.6µM* | 0.7
SMILES | TDP1 cell CPT | ELG1 repair inh | IL1B secr inh | TDP1 block | DT40 TDP1 no CPT | Giardia kill
Cc1ccc(N=Cc2cc(Cl)cc(Cl)c2O)nc1 | ? | -12.4% | 59.6 | 0.6% | -23.6% | -7.6
O=C(Cn1c(NCCO)nc2ccccc21)N1CCN(Cc2ccccc2)CC1 | 3.5% | -4.1% | -15.2 | 5.1% | -17.9% | -10.9
c1ccc(Cn2c[n+](Cc3ccccc3)cn2)cc1 | -0.3% | 0.0% | -7.8 | · | -8.7% | 1.9
Cc1cc(N)ccc1NC(=O)CN1CCOCC1 | 3.4% | 12.8% | 0.4 | · | 4.7% | 6.6
CCN(CC)C(=O)CSc1nnc(-c2cc(-c3ccc(Cl)cc3)nc3ccccc23)o1 | -67.7% | ? | 3.3 | 4.5% | ? | -10.9
Cc1c(CCC(=O)NCCCn2ccnc2)c(=O)oc2cc3oc4c(c3cc12)CCCC4 | 9.2µM* | 3.3% | ? | · | 10.3µM* | -1.3
O=C1/C(=C/c2cccnc2)CCC/C1=C\c1cccnc1 | 2.06µM* | 4.11µM* | -106.8* | 2.6% | 2.06µM* | ?
COc1cc(CN2CCCC(n3cc(C(=O)N4CCCC4)nn3)C2)cc(OC)c1 (centres undefined) | -1.6% | · | · | · | -13.9% | ·
Cc1cc(NC(=O)c2ccc(-c3ccc(Br)cc3)o2)cc(-c2nc3ncccc3o2)c1O | -22.6% | · | · | 4.5% | -15.0% | ·
Clc1ccc(CNCCCSc2ncccn2)cc1 | -82.2% | -5.9% | -15.5 | · | ? | 5.1
Cc1ccc(S(=O)(=O)N2CCC(=O)N(CCOCc3cccc(C)c3)CC2)cc1 | 10.3µM* | -6.7% | -9.3 | 0.0% | ? | -12.5
COc1ccc(Br)cc1C1=CC(=O)C[C@H](c2ccc(F)cc2)C1 | ? | · | 24.7 | · | ? | ·
O=C(Cn1ncc2c3ccccc3n(Cc3ccccc3F)c2c1=O)NC1CC1 | -7.5% | ? | -16.1 | -0.9% | 0.5% | -18.0
CC1=C(C(=O)N(C(C)C)C(C)C)CC(CC(=O)NCCCCc2ccccc2)C(=O)N1Cc1ccc(F)cc1 (centres undefined) | ? | · | -56.0* | · | ? | ·
CSc1ncc2c(n1)-c1ccccc1N(Cc1ccc(F)cc1)S2(=O)=O | -4.2% | · | · | 2.6% | 10.6% | ·
O=C(COC(=O)c1cc(S(=O)(=O)N2CCCCC2)ccc1N1CCOCC1)c1ccccc1 | ? | -27.5% | -2.0 | 0.3% | ? | 4.9
c1ccc(-[n+]2nc(Nc3cccc4ccccc34)sc2-c2c3ccccc3cc3ccccc23)cc1 | ? | -11.7% | -9.0 | 11.6% | 14.6µM* | 3.2
CCC(C)(C)n1nnnc1C(c1cccs1)N1CCc2ccccc21 (centres undefined) | 29.1µM* | ? | 2.8 | 1.1% | 16.4µM* | -4.3
